{"source": "the supplement of paper PMC8728848", "binders": {"B1": {"name": "Epa1-NP (Candida glabrata), Q6VBJ0 (protein)", "chain": "MILNPALFLNKCVCIYTTLILLLLTNGGYATSSNDISLASKDPTTFPLGCSPDITTPKKGLSMELYSYDFRKKGSYPCWDAAYLDPNYPRTGYKSHRLLAKVDGVTGNINFYYHATKGCTPQLGHLPASYNYPKPLTMTNFTMLLYGYFRPKVTGFHTFTISADDLLFVNFGAGNAFDCCRRDSSADHFGNYQAYAIWGSKTAKDELTVHLDAGVYYPIRLFYNNREYDGALSFTFKTESNENTVSDFSEYFFSLDDTEEGCPGLISYDSSCASVKTSKIIGIDYHTETPNENLVPITKTIYHLGIPCTGTTTTPLCGSGFYDPLANKCVTINTSSTSSVTKTTSHTTSKEVSFHSSISSQKTLIPKSIPSPYGPIKSQSIPTEMETSSEISSSEYAFSDVISTPSHSPYTKKHSSLNSSSYTSTVIHSLTSYSISQGIFSTSLSEQNITSKSSTDKFSTATSMSNNITQSSIIISQFSTNNENYTTTSMHTSSDKISTETLNNSISTTTSILFSNSSTILKNNTTIISSDKDTHYHPVNPTIVCSTNKTEIICASITQPSISNSNNHWSSSVLKFNSTTVRSTLPSSAGSNETSINVPFSSSTESNTSTSSTSTSNSKMVRSTLPSSAGSNETSISVPFSSSTESNTSTSSTSTSNSKMVRSTLPSSAGSNETSINVPFSSSTESNTSTSSTSTSNSKTVRSTPFSSAGIIMTSLSQRNNKSASSYASSNSKCYNTADSCRKVHSTPSYLLTSSYTSEGVDYDCSLVSTKLKINDTNCVNNKHTTKSCLKTSVTTTIPTLEIKTARKSSSNTIGLHSYPTSSPNKSISSAPIIGYISSFKTIKTASPSYQTSDLTTITTITSLNNPGSTAVENTHESNDKSRKTSSNDISSKHSVIKETKDAVESSNKSHQTNTLKCSSIIIASSSHNSYESLGGTTLTLTLSKVYSPQNNDTLPFLEISEVNPSRTVLPESSKMMQYLTSTEERNKTARNTIATNIVSISTFHFEGEGNAIRMGYTQLLLMLIGIIVMNIGT"}}, "test_in_all_cases": "glycan array binding signal (z-score within array); higher = stronger binding", "settings_in_all_cases": "glycan notation: IUPAC condensed, linker removed", "key": {"[1]": {"molecular_target": "Fuc(a1-2)Gal(b1-3)GlcNAc(b1-3)Gal(b1-4)Glc", "how_it_was_run": "(§1)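 Glycan array data came from 3228 arrays in the Consortium for Functional Glycomics database, and only arrays with an available protein sequence were kept. Glycan names were put into IUPAC-condensed notation, and columns mapping to the same glycan were averaged. The binding signal is a within-array Z-score, averaged across arrays of one protein sequence run at different concentrations or buffers and across linkers. A negative Z-score can be read as non-binding.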"}, "[2]": {"molecular_target": "Fuc(a1-2)Gal(b1-4)GlcNAc(b1-3)Gal(b1-4)GlcNAc(b1-2)Man(a1-3)[Fuc(a1-2)Gal(b1-4)GlcNAc(b1-3)Gal(b1-4)GlcNAc(b1-2)Man(a1-6)]Man(b1-4)GlcNAc(b1-4)GlcNAc", "how_it_was_run": "as §1"}, "[3]": {"molecular_target": "Fuc(a1-2)Gal3S(b1-4)GlcNAc", "how_it_was_run": "as §1"}, "Fuc(a1-2)GlcNAc": {"molecular_target": "Fuc(a1-2)GlcNAc", "how_it_was_run": "as §1"}, "[4]": {"molecular_target": "Fuc(a1-2)[Gal(a1-3)]Gal(b1-4)GlcNAc(b1-3)GalNAc", "how_it_was_run": "as §1"}, "[5]": {"molecular_target": "Fuc(a1-2)[Gal(a1-3)]Gal(b1-4)GlcNAc(b1-3)[Fuc(a1-2)[Gal(a1-3)]Gal(b1-4)GlcNAc(b1-6)]GalNAc", "how_it_was_run": "as §1"}, "[6]": {"molecular_target": "Fuc(a1-2)[GalNAc(a1-3)]Gal(b1-3)GlcNAc(b1-6)GalNAc", "how_it_was_run": "as §1"}, "[7]": {"molecular_target": "Fuc(a1-2)[GalNAc(a1-3)]Gal(b1-4)[Fuc(a1-3)]GlcNAc", "how_it_was_run": "as §1"}, "[8]": {"molecular_target": "Fuc(a1-2)[GalNAc(b1-3)]Gal", "how_it_was_run": "as §1"}, "[9]": {"molecular_target": "Fuc(a1-3)[Gal3S(b1-4)]GlcNAc", "how_it_was_run": "as §1"}, "[10]": {"molecular_target": "Fuc(a1-3)[GalNAc(b1-4)]GlcNAc", "how_it_was_run": "as §1"}, "[11]": {"molecular_target": "Gal(a1-3)Gal(b1-4)[Fuc(a1-3)]GlcNAc(b1-2)Man(a1-3)[Gal(a1-3)Gal(b1-4)[Fuc(a1-3)]GlcNAc(b1-2)Man(a1-6)]Man(b1-4)GlcNAc(b1-4)GlcNAc", "how_it_was_run": "as §1"}, "Gal(a1-4)Gal(b1-4)Gal": {"molecular_target": "Gal(a1-4)Gal(b1-4)Gal", "how_it_was_run": "as §1"}, "Gal(b1-2)Gal": {"molecular_target": "Gal(b1-2)Gal", "how_it_was_run": "as §1"}, "Gal(b1-3)Gal": {"molecular_target": "Gal(b1-3)Gal", "how_it_was_run": "as §1"}, "Gal(b1-3)Gal(b1-4)GlcNAc": {"molecular_target": "Gal(b1-3)Gal(b1-4)GlcNAc", "how_it_was_run": "as §1"}, "Gal(b1-3)GalNAc": {"molecular_target": "Gal(b1-3)GalNAc", "how_it_was_run": "as §1"}, "Gal(b1-3)GalNAc(b1-3)Gal": {"molecular_target": "Gal(b1-3)GalNAc(b1-3)Gal", "how_it_was_run": "as §1"}, "[12]": {"molecular_target": "Gal(b1-3)GalNAc(b1-3)Gal(b1-4)Glc", "how_it_was_run": "as §1"}, "[13]": {"molecular_target": "Gal(b1-3)GalNAc(b1-4)Gal(b1-4)Glc", "how_it_was_run": "as §1"}, "[14]": {"molecular_target": "Gal(b1-3)GalNAc(b1-4)[Neu5Ac(a2-3)]Gal(b1-4)Glc", "how_it_was_run": "as §1"}, "[15]": {"molecular_target": "Gal(b1-3)[Neu5Ac(a2-6)]GalNAc", "how_it_was_run": "as §1"}, "[16]": {"molecular_target": "Gal(b1-4)GlcNAc(b1-2)Man(a1-6)[Man(a1-3)]Man(b1-4)GlcNAc(b1-4)GlcNAc", "how_it_was_run": "as §1"}, "[17]": {"molecular_target": "Gal(b1-4)GlcNAc(b1-3)Gal(b1-4)GlcNAc(b1-2)[Gal(b1-4)GlcNAc(b1-3)Gal(b1-4)GlcNAc(b1-6)]Man(a1-6)[Gal(b1-4)GlcNAc(b1-3)Gal(b1-4)GlcNAc(b1-2)Man(a1-3)]Man(b1-4)GlcNAc(b1-4)GlcNAc", "how_it_was_run": "as §1"}, "[18]": {"molecular_target": "Gal(b1-4)GlcNAc(b1-3)Gal(b1-4)GlcNAc(b1-2)[Gal(b1-4)GlcNAc(b1-3)Gal(b1-4)GlcNAc(b1-6)]Man(a1-6)[Gal(b1-4)GlcNAc(b1-3)Gal(b1-4)GlcNAc(b1-2)Man(a1-3)]Man(b1-4)GlcNAc(b1-4)[Fuc(a1-6)]GlcNAc", "how_it_was_run": "as §1"}, "[19]": {"molecular_target": "Gal(b1-4)GlcNAc(b1-3)Gal(b1-4)GlcNAc(b1-3)Gal(b1-4)GlcNAc(b1-2)[Gal(b1-4)GlcNAc(b1-3)Gal(b1-4)GlcNAc(b1-3)Gal(b1-4)GlcNAc(b1-6)]Man(a1-6)[Gal(b1-4)GlcNAc(b1-3)Gal(b1-4)GlcNAc(b1-3)Gal(b1-4)GlcNAc(b1-2)Man(a1-3)]Man(b1-4)GlcNAc(b1-4)[Fuc(a1-6)]GlcNAc", "how_it_was_run": "as §1"}, "[20]": {"molecular_target": "Gal(b1-4)GlcNAc(b1-3)Gal(b1-4)GlcNAc(b1-3)Gal(b1-4)GlcNAc(b1-3)Gal(b1-4)GlcNAc(b1-3)Gal(b1-4)GlcNAc(b1-3)Gal(b1-4)GlcNAc(b1-2)Man(a1-3)[Gal(b1-4)GlcNAc(b1-3)Gal(b1-4)GlcNAc(b1-3)Gal(b1-4)GlcNAc(b1-3)Gal(b1-4)GlcNAc(b1-3)Gal(b1-4)GlcNAc(b1-3)Gal(b1-4)GlcNAc(b1-2)Man(a1-6)]Man(b1-4)GlcNAc(b1-4)GlcNAc", "how_it_was_run": "as §1"}, "[21]": {"molecular_target": "Gal(b1-4)GlcNAc(b1-6)Gal(b1-4)GlcNAc", "how_it_was_run": "as §1"}, "[22]": {"molecular_target": "Gal(b1-4)GlcNAc(b1-6)[Gal(b1-3)]GalNAc", "how_it_was_run": "as §1"}, "[23]": {"molecular_target": "Gal(b1-4)GlcNAc(b1-6)[Gal(b1-3)]GlcNAc", "how_it_was_run": "as §1"}}, "note": "About 410 targets per protein were measured; listed, in parts, are those with the strongest signals and a random draw of the rest.", "data": [{"binder": "B1", "values": [{"measurement": "glycan array binding signal (z-score)", "setting": "[1]", "result": -0.296}, {"measurement": "glycan array binding signal (z-score)", "setting": "[2]", "result": -0.277}, {"measurement": "glycan array binding signal (z-score)", "setting": "[3]", "result": -0.26}, {"measurement": "glycan array binding signal (z-score)", "setting": "Fuc(a1-2)GlcNAc", "result": -0.542}, {"measurement": "glycan array binding signal (z-score)", "setting": "[4]", "result": -0.269}, {"measurement": "glycan array binding signal (z-score)", "setting": "[5]", "result": -0.281}, {"measurement": "glycan array binding signal (z-score)", "setting": "[6]", "result": -0.291}, {"measurement": "glycan array binding signal (z-score)", "setting": "[7]", "result": -0.283}, {"measurement": "glycan array binding signal (z-score)", "setting": "[8]", "result": -0.272}, {"measurement": "glycan array binding signal (z-score)", "setting": "[9]", "result": -0.341}, {"measurement": "glycan array binding signal (z-score)", "setting": "[10]", "result": -0.265}, {"measurement": "glycan array binding signal (z-score)", "setting": "[11]", "result": -0.174}, {"measurement": "glycan array binding signal (z-score)", "setting": "Gal(a1-4)Gal(b1-4)Gal", "result": 0.374}, {"measurement": "glycan array binding signal (z-score)", "setting": "Gal(b1-2)Gal", "result": 0.199}, {"measurement": "glycan array binding signal (z-score)", "setting": "Gal(b1-3)Gal", "result": 2.9}, {"measurement": "glycan array binding signal (z-score)", "setting": "Gal(b1-3)Gal(b1-4)GlcNAc", "result": 5}, {"measurement": "glycan array binding signal (z-score)", "setting": "Gal(b1-3)GalNAc", "result": 2.56}, {"measurement": "glycan array binding signal (z-score)", "setting": "Gal(b1-3)GalNAc(b1-3)Gal", "result": 2.91}, {"measurement": "glycan array binding signal (z-score)", "setting": "[12]", "result": 1.31}, {"measurement": "glycan array binding signal (z-score)", "setting": "[13]", "result": 8.65}, {"measurement": "glycan array binding signal (z-score)", "setting": "[14]", "result": 2.27}, {"measurement": "glycan array binding signal (z-score)", "setting": "[15]", "result": 5.06}, {"measurement": "glycan array binding signal (z-score)", "setting": "[16]", "result": -0.225}, {"measurement": "glycan array binding signal (z-score)", "setting": "[17]", "result": 1.54}, {"measurement": "glycan array binding signal (z-score)", "setting": "[18]", "result": 2.48}, {"measurement": "glycan array binding signal (z-score)", "setting": "[19]", "result": 2.81}, {"measurement": "glycan array binding signal (z-score)", "setting": "[20]", "result": 1.3}, {"measurement": "glycan array binding signal (z-score)", "setting": "[21]", "result": 2.34}, {"measurement": "glycan array binding signal (z-score)", "setting": "[22]", "result": 2.73}, {"measurement": "glycan array binding signal (z-score)", "setting": "[23]", "result": 2.48}]}]}
